The source of these data is ChEMBL document CHEMBL5724796, “Tm Shift (DSF) assay results for EUbOPEN Chemogenomics Library” (2024).

What all share (conditions): Compound concentration 20.0 uM
In assay [1] the target is Tyrosine-protein kinase ABL1 (Homo sapiens) (UniProt P00519).
Assay [2] addresses Bromodomain-containing protein 4 (Homo sapiens) (UniProt O60885).
Assay [3] has as its target Cyclin-dependent kinase 2 (Homo sapiens) (UniProt P24941).
The target of assay [4] is Casein kinase I isoform delta (Homo sapiens) (UniProt P48730).
The target of assay [5] is Glycogen synthase kinase-3 beta (Homo sapiens) (UniProt P49841).
Assay [6] concerns the target Mitogen-activated protein kinase 1 (Homo sapiens) (UniProt P28482).
Assay [7] deals with T1, Aurora kinase A (Homo sapiens) (UniProt O14965).
T1 sequence (whole entry): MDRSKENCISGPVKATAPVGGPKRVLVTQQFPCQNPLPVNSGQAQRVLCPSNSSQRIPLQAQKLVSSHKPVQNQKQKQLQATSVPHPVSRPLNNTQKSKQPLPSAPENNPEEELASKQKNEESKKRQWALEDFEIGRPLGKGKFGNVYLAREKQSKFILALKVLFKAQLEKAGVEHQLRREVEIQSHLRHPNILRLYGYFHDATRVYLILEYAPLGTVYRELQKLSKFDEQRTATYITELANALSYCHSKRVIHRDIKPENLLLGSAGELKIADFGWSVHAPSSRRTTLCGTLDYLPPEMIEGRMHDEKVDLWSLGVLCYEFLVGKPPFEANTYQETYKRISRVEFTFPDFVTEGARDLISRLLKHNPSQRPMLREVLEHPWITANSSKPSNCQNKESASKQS

The target of assay [8] is T2, Transcription intermediary factor 1-alpha (Homo sapiens) (UniProt O15164).
T2 sequence (whole entry): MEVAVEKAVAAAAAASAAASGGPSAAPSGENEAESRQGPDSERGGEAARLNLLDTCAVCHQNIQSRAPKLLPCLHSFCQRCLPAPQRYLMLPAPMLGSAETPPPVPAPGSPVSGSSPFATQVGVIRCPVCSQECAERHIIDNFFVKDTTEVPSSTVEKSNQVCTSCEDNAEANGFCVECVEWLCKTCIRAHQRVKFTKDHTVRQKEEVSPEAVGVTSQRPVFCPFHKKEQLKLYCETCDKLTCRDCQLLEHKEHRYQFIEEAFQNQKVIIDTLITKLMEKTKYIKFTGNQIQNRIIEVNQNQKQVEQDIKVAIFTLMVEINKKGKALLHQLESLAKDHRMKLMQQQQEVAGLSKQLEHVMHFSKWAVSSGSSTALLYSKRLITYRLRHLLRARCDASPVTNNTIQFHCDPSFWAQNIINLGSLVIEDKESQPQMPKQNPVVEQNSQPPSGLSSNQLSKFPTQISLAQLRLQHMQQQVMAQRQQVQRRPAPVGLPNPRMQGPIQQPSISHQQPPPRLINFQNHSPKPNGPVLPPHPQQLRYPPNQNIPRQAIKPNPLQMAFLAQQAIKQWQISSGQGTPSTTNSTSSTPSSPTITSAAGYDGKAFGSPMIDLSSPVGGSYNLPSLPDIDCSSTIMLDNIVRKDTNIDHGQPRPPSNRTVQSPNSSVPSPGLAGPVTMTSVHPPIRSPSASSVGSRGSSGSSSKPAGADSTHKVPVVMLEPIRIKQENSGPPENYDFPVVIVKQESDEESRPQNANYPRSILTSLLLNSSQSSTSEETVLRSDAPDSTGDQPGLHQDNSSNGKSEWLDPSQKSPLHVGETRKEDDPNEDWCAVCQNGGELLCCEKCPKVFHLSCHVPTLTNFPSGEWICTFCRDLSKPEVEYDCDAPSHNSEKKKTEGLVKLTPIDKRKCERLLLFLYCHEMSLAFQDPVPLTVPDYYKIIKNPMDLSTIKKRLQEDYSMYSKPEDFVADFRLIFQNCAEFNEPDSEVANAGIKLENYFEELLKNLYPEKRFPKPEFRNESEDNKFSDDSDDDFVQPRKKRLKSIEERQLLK

Residues, ends and D or L forms follow the SMILES beside them. *: point of attachment. Boc = CC(C)(C)OC(=O)*

Sequence of Casein kinase I isoform delta (Homo sapiens) (P48730 whole entry, looked up, canonical isoform): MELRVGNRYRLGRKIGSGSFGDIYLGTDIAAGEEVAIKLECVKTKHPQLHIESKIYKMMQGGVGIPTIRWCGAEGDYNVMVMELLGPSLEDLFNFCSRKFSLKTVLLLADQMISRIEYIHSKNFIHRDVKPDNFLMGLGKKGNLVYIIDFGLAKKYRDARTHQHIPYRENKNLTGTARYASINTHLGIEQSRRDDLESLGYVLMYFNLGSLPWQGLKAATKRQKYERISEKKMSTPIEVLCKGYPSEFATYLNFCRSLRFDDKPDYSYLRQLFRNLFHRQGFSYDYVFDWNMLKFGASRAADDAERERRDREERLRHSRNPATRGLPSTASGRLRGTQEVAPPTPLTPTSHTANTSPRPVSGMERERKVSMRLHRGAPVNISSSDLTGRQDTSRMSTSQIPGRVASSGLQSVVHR
Sequence of Tyrosine-protein kinase ABL1 (Homo sapiens) (P00519 whole entry): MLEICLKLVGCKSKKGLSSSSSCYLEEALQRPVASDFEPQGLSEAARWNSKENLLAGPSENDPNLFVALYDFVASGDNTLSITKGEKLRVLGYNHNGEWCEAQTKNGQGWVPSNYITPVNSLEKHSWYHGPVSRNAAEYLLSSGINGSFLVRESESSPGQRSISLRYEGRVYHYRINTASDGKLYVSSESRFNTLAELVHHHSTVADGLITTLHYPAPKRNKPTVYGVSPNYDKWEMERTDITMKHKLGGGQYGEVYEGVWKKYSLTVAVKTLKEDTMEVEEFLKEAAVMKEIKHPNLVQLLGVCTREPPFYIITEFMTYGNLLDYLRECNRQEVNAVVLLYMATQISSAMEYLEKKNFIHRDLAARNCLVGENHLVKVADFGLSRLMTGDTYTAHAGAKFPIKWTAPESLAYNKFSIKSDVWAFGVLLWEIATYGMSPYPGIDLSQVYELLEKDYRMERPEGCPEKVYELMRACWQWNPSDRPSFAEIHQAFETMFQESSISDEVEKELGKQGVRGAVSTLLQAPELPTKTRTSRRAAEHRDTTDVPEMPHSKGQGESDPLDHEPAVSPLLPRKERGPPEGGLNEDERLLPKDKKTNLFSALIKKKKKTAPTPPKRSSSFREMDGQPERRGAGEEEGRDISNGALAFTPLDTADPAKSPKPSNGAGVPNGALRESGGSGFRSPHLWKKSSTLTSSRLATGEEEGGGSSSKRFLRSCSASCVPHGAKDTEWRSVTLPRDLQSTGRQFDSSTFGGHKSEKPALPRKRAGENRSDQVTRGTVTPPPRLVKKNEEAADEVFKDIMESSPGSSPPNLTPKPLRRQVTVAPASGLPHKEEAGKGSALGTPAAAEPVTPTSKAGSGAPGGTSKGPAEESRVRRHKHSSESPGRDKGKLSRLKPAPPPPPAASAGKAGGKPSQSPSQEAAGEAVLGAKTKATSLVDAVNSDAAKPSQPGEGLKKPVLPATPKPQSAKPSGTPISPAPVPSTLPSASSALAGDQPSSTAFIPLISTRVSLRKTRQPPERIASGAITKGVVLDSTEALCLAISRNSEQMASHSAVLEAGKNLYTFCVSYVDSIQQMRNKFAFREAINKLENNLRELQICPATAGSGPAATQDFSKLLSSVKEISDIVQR
Sequence of Glycogen synthase kinase-3 beta (Homo sapiens) (P49841 whole entry, looked up): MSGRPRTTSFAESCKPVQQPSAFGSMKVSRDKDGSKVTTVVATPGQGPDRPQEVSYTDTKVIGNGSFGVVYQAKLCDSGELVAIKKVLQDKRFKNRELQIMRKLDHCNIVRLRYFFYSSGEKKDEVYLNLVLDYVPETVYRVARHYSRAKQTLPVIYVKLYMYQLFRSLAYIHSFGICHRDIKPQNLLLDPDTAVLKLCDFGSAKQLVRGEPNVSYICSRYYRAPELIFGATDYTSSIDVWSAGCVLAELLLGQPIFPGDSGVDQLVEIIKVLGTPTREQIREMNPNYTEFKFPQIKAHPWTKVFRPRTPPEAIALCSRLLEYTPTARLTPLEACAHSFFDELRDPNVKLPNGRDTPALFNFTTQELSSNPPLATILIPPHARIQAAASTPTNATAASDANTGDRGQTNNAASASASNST
Sequence of Mitogen-activated protein kinase 1 (Homo sapiens) (P28482 whole entry): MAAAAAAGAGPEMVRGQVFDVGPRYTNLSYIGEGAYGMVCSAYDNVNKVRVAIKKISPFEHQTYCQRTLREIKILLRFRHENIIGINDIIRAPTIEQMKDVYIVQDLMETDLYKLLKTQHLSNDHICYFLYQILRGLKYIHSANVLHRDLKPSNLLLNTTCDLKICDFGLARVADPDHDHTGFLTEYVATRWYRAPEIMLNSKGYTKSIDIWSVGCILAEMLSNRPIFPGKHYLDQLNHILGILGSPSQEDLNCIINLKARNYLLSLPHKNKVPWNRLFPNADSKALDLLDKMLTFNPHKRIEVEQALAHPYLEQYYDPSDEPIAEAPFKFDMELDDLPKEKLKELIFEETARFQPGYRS

The term ΔTm denotes the change in melting temperature against a reference sample. In the case of `CS(=O)(=O)c1ccc(Oc2cc(F)cc(C#N)c2)c2c1C(O)C(F)C2` (stereo not given), the ΔTm in assay [1] was 0.53 °C; in assay [2], -2.49 °C; in assay [3], 0.01 °C; in assay [4], -0.13 °C; in assay [5] it was -0.04 °C; in assay [6], 0.54 °C. The thermal shift (ΔTm) was -2.47 °C in assay [7] and -0.39 °C in assay [8].
`C[C@H]1CCCN1Cc1nc2cc(NC(=O)c3ccc4c(cnn4C)c3)ccc2[nH]1`: the ΔTm was 2.18 °C in assay [1]; -0.92 °C in assay [2]; 0.64 °C in assay [3]; 0.92 °C in assay [4]; -0.87 °C in assay [5]; 0.27 °C in assay [6]. Also, the ΔTm is -0.14 °C in assay [7] and -0.88 °C in assay [8].
Take `CC[C@H](C)[C@H](NC(C)=O)C(=O)N[C@@H](CCC(=O)O)C(=O)N[C@H](C(=O)N[C@H](C=O)CC(=O)O)[C@@H](C)O` (Ac-IETD-aldehyde): the ΔTm was 0.22 °C in assay [1]; -2.51 °C in assay [2]; -0.65 °C in assay [3]; 0.05 °C in assay [4]; -1.72 °C in assay [5]; -0.3 °C in assay [6]. Further, the results for the ΔTm in assay [7] and in assay [8] were -1.5 °C and -1.13 °C, respectively.
For `COc1ccc(N2CCN(C(=O)c3cc4c(s3)-c3ccccc3S(=O)(=O)C4)CC2)cc1`, the ΔTm in assay [1] is 0.15 °C; in assay [2] it was -2.04 °C; in assay [3], 0.12 °C; in assay [4], -0.01 °C; in assay [5], -0.71 °C; in assay [6], 0.36 °C. Further, the results for the shift in melting temperature (ΔTm) in assay [7] and in assay [8] were -1.67 °C and 0.69 °C, respectively.
For `O=C(NCc1ccc(Cl)cc1)C1CCN(S(=O)(=O)c2cc(Cl)cc(Cl)c2)CC1`, the thermal shift (ΔTm) was 0.35 °C in assay [1]; -2.83 °C in assay [2]; 0.17 °C in assay [3]; -0.37 °C in assay [4]; -1.43 °C in assay [5]; 0.06 °C in assay [6]. Moreover, the figures for the thermal shift (ΔTm) in assay [7] and in assay [8] were -1.55 °C and 0.02 °C, respectively.
On to `Cc1c(F)c(N)cc(C(=O)Nc2cc(-n3cc(C(=O)NCCCN4CCOCC4)nn3)ccc2N2CCN(C)CC2)c1Cl`, for which the ΔTm in assay [1] is 0.14 °C; in assay [2] it was -3.1 °C; in assay [3] it was 0.07 °C; in assay [4] it was 0.04 °C; in assay [5], -0.82 °C; in assay [6], 0.14 °C. Also, the ΔTm is -2.25 °C in assay [7] and -0.56 °C in assay [8].
Consider `CCn1c(=S)[nH]c2cc3c(NCc4ccccc4N4CCC(CO)CC4)ncnc3cc21`, for which the thermal shift (ΔTm) was 0.75 °C in assay [1]; 4.86 °C in assay [2]; -0.14 °C in assay [3]; 0.33 °C in assay [4]; -0.82 °C in assay [5]; 0.17 °C in assay [6]. Further, the figures for the ΔTm in assay [7] and in assay [8] were -1.92 °C and -0.23 °C, respectively.
As for `CCNC(=O)/C=C/c1cccc(Br)c1`, the thermal shift (ΔTm) was 0.39 °C in assay [1]; -0.78 °C in assay [2]; 0.01 °C in assay [3]; -0.27 °C in assay [4]; -0.4 °C in assay [5]; -0.04 °C in assay [6]. Also, the thermal shift (ΔTm) in assay [7] was -2.22 °C; in assay [8], -0.12 °C.
As for `CC(=Cc1cc(C)ccc1C=C(C)C(=O)NC(=N)N)C(=O)N=C(N)N`, the shift in melting temperature (ΔTm) was 0.75 °C in assay [1]; -2.96 °C in assay [2]; -0.11 °C in assay [3]; 0 °C in assay [4]; -0.1 °C in assay [5]; 0.25 °C in assay [6]. Also, the results for the shift in melting temperature (ΔTm) in assay [7] and in assay [8] were -2.39 °C and -3.05 °C, respectively.
With `CC(C)(C)OC(=O)N1CCC[C@H]1C(=O)N1CCC[C@H]1C=O` (Boc-Pro-Pro-aldehyde), the thermal shift (ΔTm) is 0.36 °C in assay [1]; -1.7 °C in assay [2]; 0.06 °C in assay [3]; -0.53 °C in assay [4]; -0.11 °C in assay [5]; 0.63 °C in assay [6]. Besides, the results for the shift in melting temperature (ΔTm) in assay [7] and in assay [8] were -2.5 °C and -0.63 °C, respectively.
For `CCOc1ccc(Cc2cc([C@@H]3O[C@H](CO)[C@@H](O)[C@H](O)[C@H]3O)ccc2Cl)cc1`, the ΔTm in assay [1] is 0.64 °C; in assay [2] it was -1.76 °C; in assay [3], -0.13 °C; in assay [4], -0.16 °C; in assay [5], -0.82 °C; in assay [6] it was 0.08 °C. In addition, the ΔTm in assay [7] is -2.13 °C; in assay [8], -0.07 °C.
As for `NC(=O)c1ccc(Oc2ccc(C(N)=O)cc2)cc1`, the shift in melting temperature (ΔTm) in assay [1] was 0.24 °C; in assay [2], -0.98 °C; in assay [3] it was -0.07 °C; in assay [4] it was 0.22 °C; in assay [5], 0.02 °C; in assay [6], 0.14 °C. Besides, the ΔTm in assay [7] is -1.15 °C; in assay [8], -0.86 °C.
`CCN(CC)S(=O)(=O)c1cc(Nc2nccc(-c3ccnc(-c4ccc(NC(=O)NC)cc4)c3)n2)ccc1Cl`: the ΔTm is 15.6 °C in assay [1]; 0 °C in assay [2]; 0 °C in assay [3]; 0.81 °C in assay [4]; 24.1 °C in assay [5]; 0 °C in assay [6]. Besides, the shift in melting temperature (ΔTm) in assay [7] and in assay [8] was 0 °C in each case.
As for `Cc1[nH]c2c(N3CCO[C@H](CO)C3)c(C#N)c(C(F)(F)F)nc2c1Cl`, the ΔTm in assay [1] was 0.59 °C; in assay [2], -1.62 °C; in assay [3], 1.92 °C; in assay [4], 0.2 °C; in assay [5], 1.93 °C; in assay [6], 1.85 °C. The shift in melting temperature (ΔTm) in assay [7] is -1.95 °C; in assay [8], -1.25 °C.
On to `CCNC(=O)NCCSC[C@H]1O[C@@H](n2cnc3c(N)ncnc32)[C@H](O)[C@@H]1O`, for which the thermal shift (ΔTm) in assay [1] is 0.85 °C; in assay [2] it was -1.51 °C; in assay [3], 0.53 °C; in assay [4], 0.63 °C; in assay [5] it was -0.36 °C; in assay [6], -1.34 °C. Besides, the shift in melting temperature (ΔTm) in assay [7] is -0.19 °C; in assay [8] it was -1.13 °C.
On to `O=C(Cc1ccccc1)c1cc(O)c(O)c([N+](=O)[O-])c1`, for which the shift in melting temperature (ΔTm) in assay [1] is 0.39 °C; in assay [2] it was -1.83 °C; in assay [3], 0.33 °C; in assay [4] it was -0.3 °C; in assay [5] it was -0.88 °C; in assay [6], 0.35 °C. The shift in melting temperature (ΔTm) in assay [7] was determined as 0 °C; in assay [8], 1.83 °C.
In the case of `C[C@@H]1O[C@@H](CC(=O)O)CC2=C1C(=O)c1c(O)cccc1C2=O`, the ΔTm was 0.53 °C in assay [1]; -3.04 °C in assay [2]; 0.21 °C in assay [3]; -1.39 °C in assay [4]; -2.21 °C in assay [5]; -0.24 °C in assay [6]. The values for the ΔTm in assay [7] and in assay [8] were -2.94 °C and -2.3 °C, respectively.
`CC(=O)C(=Cc1cc(O)c(O)c([N+](=O)[O-])c1)C(C)=O`: the ΔTm in assay [1] is 0.06 °C; in assay [2] it was 0.74 °C; in assay [3] it was 0.04 °C; in assay [4] it was -0.82 °C; in assay [5] it was -0.72 °C; in assay [6], 0.27 °C. In addition, the thermal shift (ΔTm) in assay [7] came out at 0.07 °C; in assay [8], 0.21 °C.
In the case of `CC(C)[C@H](NC(=O)[C@H](CCC(=O)O)NC(=O)[C@H](C)NC(=O)OC(C)(C)C)C(=O)N[C@H](C=O)CC(=O)O` (Boc-AEVD-aldehyde), the thermal shift (ΔTm) in assay [1] was 0.28 °C; in assay [2] it was -2.26 °C; in assay [3], -0.28 °C; in assay [4] it was -0.09 °C; in assay [5], -1.03 °C; in assay [6], -0.49 °C. In addition, the values for the thermal shift (ΔTm) in assay [7] and in assay [8] were -1.35 °C and -0.84 °C, respectively.
As to `COc1ccc(-n2c(SCCCN3C(=O)c4cccc5cccc(c45)C3=O)nnc2-c2ccncc2)cc1`, the thermal shift (ΔTm) in assay [1] was 0.68 °C; in assay [2], -3.3 °C; in assay [3] it was -0.02 °C; in assay [4] it was 0.26 °C; in assay [5] it was -0.45 °C; in assay [6] it was 0.07 °C. Further, the values for the ΔTm in assay [7] and in assay [8] were -1.38 °C and 0.1 °C, respectively.
